Laboratory results taken from PubChem BioAssay AID1347414 (National Center for Advancing Translational Sciences (NCATS), 2020).
Records with an inconclusive call do not appear. The source made the active and inactive calls. Calls come from the whole dose curve; as a rule, active = well fitted inhibition curve with a large enough effect; inconclusive = small, poorly fitted or top-dose-only effect; inactive = no such curve, though single readings can be large or run the other way.

Assay: qHTS to identify inhibitors of the type 1 interferon - major histocompatibility complex class I in skeletal muscle: Secondary screen by immunofluorescence; note: nearly all actives have a fitted effect of over 70% in size
Details: C25cl48 myoblasts, IFN-b induced HLA-ABC immunofluorescence, 24 h; series mostly up to 49.8 µM
Procedure, shortened: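 Immortalized human myoblasts C25cl48 were stimulated with 4.0 ng/ml IFN-beta and exposed to an 11-point 1:3 compound titration, top 50 uM, for 24 h at 37 C. They were then fixed and immunostained for HLA-ABC, and quantified by laser scanning cytometry.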
Potency is the fitted concentration of half-maximal effect.

Row | Structure (SMILES) | Potency
1 | C1=C/COCc2cc(ccc2OCCN2CCCC2)Nc2nccc(n2)-c2cccc(c2)COC/1 | 1290 nM (active)
2 | Cc1ccc(NC(=O)NCc2ccc3c(c2)CN(C2CCC(=O)NC2=O)C3=O)cc1Cl (stereo not drawn) | 8.1 nM (active)
3 | CC(=O)[C@]1(O)Cc2c(O)c3c(c(O)c2[C@@H](O[C@H]2C[C@H](N)[C@H](O)[C@H](C)O2)C1)C(=O)c1ccccc1C3=O | 230 nM (active)
